Experimental data reported in the supplement of paper PMC11732987, “Enantioselective OTUD7B fragment discovery through chemoproteomics screening and high-throughput optimisation” (Communications Chemistry, 2025).
Values without a mark were called inactive.

Columns and labels:
Test in all cases: log2 ratio of Biotin-Ahx-Ub-VS probe labelling (fragment/DMSO); higher = less target engagement (more negative = stronger competition), active = hit call of the paper (q ≤ 0.05, log2 ratio ≤ -1)
Conditions in all cases: compound concentration: 200 uM; treatment time: 3 h
[1] = molecular target: T1, USP19 (UniProt O94966)
T1 sequence (whole entry): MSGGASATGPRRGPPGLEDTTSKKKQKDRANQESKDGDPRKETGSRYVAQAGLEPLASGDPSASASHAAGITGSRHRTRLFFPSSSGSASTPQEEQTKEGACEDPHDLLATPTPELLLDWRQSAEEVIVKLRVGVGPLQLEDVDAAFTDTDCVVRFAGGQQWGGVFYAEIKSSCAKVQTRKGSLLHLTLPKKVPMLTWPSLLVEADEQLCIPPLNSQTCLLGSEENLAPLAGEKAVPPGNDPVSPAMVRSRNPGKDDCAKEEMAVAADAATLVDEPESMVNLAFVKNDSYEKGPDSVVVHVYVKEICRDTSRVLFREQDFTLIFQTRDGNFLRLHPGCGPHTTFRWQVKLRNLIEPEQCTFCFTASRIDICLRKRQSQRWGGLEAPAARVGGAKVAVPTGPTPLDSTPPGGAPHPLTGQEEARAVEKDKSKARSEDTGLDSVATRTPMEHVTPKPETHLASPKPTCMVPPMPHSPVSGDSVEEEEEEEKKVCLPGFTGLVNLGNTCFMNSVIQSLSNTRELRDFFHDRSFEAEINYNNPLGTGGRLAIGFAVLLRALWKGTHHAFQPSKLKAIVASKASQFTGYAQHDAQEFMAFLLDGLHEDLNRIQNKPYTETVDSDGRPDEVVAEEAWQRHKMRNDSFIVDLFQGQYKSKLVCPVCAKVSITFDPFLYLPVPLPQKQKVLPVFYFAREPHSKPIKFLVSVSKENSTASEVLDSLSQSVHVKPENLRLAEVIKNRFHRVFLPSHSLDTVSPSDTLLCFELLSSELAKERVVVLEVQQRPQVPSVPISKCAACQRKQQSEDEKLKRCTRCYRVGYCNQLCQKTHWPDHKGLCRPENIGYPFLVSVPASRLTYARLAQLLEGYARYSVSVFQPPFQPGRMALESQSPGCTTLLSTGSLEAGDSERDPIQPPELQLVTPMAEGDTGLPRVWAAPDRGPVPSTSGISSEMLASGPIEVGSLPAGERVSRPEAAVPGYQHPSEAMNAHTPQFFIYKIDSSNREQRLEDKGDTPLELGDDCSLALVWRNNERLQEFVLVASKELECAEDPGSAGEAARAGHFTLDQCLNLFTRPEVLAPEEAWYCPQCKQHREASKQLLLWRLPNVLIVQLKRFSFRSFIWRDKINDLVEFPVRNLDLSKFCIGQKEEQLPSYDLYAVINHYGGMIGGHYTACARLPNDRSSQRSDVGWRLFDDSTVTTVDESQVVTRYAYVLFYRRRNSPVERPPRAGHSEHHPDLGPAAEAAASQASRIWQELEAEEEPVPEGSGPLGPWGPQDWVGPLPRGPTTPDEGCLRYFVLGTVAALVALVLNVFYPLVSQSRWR
Outline: (§1)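 Global-median-normalised Spectronaut label-free quantities were compared by unpaired t-test, and values are average log2 ratios of fragment over vehicle. Only proteins with ≥2 unique peptides were used. HEK293T lysate (495 µg per sample) was treated in triplicate with fragment at 200 µM or vehicle for 3 h and then with Biotin-Ahx-Ub-VS at 0.5 µM final for 1 h. Labelled DUBs were then NeutrAvidin-enriched, digested with LysC and trypsin, and run by diaPASEF LC-MS/MS.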

[2] = molecular target: USP24 (UniProt Q9UPU5)
Outline: as §1

[3] = molecular target: T2, USP25 (UniProt Q9UHP3)
T2 sequence (whole entry): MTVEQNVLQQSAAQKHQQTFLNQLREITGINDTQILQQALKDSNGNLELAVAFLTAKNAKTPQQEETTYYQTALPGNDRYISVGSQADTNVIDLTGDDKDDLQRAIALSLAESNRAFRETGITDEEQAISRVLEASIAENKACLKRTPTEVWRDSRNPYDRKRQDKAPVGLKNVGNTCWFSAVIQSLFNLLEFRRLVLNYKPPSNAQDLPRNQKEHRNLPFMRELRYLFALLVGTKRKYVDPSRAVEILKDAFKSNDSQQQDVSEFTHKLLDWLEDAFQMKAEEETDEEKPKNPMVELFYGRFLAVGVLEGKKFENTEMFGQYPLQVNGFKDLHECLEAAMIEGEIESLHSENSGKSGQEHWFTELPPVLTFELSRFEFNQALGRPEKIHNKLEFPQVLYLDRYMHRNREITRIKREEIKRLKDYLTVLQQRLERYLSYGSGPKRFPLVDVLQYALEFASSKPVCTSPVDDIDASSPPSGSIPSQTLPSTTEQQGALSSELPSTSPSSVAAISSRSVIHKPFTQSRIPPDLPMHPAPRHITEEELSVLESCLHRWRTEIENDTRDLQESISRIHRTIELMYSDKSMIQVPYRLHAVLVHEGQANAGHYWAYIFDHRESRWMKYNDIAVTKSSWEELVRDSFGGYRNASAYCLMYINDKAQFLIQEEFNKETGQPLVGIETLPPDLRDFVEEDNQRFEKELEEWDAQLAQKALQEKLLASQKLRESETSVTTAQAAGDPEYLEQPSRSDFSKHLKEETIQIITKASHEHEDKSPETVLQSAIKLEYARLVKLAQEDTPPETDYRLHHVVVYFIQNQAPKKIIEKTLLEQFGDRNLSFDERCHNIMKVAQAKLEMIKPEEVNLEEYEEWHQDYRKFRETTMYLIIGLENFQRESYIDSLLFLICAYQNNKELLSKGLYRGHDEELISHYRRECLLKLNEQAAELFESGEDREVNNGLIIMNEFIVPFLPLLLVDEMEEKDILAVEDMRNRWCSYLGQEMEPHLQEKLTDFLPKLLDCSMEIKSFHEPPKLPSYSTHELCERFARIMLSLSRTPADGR
Outline: as §1

[4] = molecular target: T3, USP28 (UniProt Q96RU2)
T3 sequence (whole entry): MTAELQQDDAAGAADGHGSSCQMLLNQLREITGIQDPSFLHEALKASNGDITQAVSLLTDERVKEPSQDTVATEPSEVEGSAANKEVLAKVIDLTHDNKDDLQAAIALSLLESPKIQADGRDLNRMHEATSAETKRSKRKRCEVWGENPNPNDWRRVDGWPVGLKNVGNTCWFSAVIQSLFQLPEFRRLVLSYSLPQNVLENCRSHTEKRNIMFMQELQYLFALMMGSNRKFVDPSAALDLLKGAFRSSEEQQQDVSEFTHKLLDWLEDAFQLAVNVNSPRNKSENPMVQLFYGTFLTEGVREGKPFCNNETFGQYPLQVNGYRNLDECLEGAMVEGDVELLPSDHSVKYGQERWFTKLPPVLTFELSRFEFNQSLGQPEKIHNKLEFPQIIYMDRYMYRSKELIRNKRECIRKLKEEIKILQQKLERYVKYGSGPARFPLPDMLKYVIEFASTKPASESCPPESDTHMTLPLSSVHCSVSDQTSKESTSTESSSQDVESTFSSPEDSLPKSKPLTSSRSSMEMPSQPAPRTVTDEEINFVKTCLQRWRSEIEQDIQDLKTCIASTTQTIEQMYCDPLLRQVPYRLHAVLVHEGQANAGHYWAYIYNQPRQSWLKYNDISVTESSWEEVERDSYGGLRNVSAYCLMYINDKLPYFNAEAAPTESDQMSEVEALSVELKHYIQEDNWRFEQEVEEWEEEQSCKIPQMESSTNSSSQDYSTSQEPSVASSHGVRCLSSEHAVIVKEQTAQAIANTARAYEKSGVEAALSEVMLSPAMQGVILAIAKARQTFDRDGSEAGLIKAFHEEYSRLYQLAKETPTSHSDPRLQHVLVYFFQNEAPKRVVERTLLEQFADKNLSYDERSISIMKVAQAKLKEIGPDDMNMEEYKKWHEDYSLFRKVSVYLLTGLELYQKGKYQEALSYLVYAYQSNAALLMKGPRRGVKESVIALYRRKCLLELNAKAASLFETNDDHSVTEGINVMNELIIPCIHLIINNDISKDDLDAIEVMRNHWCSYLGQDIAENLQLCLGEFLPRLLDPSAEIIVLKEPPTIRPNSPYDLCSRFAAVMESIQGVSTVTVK
Outline: as §1

Sequence of USP24 (Q9UPU5 whole entry): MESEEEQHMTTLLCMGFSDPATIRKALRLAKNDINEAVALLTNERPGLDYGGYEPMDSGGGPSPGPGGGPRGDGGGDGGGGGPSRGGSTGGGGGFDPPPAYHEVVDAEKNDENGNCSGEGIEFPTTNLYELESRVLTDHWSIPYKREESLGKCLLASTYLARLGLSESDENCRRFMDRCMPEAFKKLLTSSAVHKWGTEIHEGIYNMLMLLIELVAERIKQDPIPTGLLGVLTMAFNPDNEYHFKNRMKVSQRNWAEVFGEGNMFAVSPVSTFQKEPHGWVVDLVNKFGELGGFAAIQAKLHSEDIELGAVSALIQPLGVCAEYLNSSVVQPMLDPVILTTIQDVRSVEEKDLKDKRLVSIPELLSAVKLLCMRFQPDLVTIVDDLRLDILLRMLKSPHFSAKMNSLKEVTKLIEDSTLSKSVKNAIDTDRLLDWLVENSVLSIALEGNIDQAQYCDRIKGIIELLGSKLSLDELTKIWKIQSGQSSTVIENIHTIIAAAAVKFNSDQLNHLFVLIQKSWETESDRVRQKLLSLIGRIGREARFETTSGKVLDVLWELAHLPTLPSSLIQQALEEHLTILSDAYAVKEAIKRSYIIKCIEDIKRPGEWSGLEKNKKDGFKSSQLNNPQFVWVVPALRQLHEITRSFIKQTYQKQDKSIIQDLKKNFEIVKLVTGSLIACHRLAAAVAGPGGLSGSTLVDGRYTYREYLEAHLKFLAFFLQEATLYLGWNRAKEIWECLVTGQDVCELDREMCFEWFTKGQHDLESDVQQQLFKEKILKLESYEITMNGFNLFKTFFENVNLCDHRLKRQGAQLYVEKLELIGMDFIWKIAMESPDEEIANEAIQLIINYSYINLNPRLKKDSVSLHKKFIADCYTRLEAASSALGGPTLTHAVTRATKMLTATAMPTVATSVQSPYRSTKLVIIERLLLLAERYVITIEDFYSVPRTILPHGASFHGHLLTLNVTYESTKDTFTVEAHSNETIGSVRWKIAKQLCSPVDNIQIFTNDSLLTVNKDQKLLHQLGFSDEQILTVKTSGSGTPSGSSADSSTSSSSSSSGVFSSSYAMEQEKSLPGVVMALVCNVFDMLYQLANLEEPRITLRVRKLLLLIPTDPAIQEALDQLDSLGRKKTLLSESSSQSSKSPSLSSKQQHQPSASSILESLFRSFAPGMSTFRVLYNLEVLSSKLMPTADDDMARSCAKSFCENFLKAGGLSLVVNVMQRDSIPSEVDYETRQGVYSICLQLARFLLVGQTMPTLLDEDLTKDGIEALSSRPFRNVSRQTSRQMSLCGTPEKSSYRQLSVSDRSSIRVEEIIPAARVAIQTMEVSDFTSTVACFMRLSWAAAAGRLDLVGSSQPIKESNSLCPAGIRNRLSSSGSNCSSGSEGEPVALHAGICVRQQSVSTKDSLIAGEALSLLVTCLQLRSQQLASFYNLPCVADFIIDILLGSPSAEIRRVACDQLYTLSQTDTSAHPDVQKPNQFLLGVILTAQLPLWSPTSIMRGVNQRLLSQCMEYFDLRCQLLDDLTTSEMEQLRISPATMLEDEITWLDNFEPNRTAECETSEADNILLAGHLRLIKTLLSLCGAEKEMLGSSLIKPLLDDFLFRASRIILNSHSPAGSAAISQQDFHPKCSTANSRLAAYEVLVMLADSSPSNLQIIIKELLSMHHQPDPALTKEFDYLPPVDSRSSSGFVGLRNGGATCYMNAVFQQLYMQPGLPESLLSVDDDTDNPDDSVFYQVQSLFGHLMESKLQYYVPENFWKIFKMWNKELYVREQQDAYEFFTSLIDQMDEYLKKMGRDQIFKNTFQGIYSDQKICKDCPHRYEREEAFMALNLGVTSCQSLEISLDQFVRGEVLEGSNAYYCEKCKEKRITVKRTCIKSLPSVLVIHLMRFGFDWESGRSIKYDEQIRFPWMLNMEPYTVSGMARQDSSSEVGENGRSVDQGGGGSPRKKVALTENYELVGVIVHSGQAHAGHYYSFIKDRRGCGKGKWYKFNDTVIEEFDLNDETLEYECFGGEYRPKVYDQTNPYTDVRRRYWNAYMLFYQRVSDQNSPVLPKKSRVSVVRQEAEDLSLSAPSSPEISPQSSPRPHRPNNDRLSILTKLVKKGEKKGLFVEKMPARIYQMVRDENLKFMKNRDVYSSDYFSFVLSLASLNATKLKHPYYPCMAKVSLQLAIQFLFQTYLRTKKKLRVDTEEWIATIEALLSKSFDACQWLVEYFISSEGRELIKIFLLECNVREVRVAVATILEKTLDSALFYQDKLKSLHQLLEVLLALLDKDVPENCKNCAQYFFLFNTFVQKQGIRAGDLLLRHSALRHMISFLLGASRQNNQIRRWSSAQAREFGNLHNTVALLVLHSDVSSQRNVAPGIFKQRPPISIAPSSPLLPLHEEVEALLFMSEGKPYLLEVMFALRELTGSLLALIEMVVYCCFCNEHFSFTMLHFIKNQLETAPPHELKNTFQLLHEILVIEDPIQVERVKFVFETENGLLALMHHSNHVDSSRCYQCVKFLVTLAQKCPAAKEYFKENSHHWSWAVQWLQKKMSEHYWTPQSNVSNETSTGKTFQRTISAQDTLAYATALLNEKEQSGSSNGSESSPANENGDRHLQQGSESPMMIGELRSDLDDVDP

O=C(CCl)Nc1ccc(Cl)c(F)c1
log2 ratio of Biotin-Ahx-Ub-VS probe labelling [1]: -0.486
log2 ratio of Biotin-Ahx-Ub-VS probe labelling [2]: -1.66 (active)
log2 ratio of Biotin-Ahx-Ub-VS probe labelling [3]: -1.62 (active)
log2 ratio of Biotin-Ahx-Ub-VS probe labelling [4]: -1.53 (active)
